This is an account of results in PubChem BioAssay AID1220 (Sanford-Burnham Center for Chemical Genomics, 2008).

Hit rate of the full screen: of about 190,000 compounds, about 1,300 (0.68%) were called active. The full list was thinned out, with actives kept by preference. Values without a mark were called inactive. Rule as the data show it: active = inhibition above about 50%; inactive = the rest.

Chain of Mannose-6-phosphate isomerase (Homo sapiens) (P34949 whole entry, looked up): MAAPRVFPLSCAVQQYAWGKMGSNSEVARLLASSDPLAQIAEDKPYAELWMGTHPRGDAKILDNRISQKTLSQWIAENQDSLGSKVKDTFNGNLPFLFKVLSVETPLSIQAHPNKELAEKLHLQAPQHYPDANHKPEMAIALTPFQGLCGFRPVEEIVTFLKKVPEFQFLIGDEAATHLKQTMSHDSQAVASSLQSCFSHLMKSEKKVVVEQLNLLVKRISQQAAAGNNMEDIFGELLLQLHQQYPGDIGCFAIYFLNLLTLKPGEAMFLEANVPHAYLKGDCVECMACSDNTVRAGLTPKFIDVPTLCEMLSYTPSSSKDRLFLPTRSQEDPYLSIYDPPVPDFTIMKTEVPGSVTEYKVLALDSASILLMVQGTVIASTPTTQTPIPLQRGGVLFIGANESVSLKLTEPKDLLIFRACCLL

The test concerns the target Mannose-6-phosphate isomerase (Homo sapiens) (UniProt P34949). The experiment in a line: human PMI inhibitors, high substrate, primary screen, biochemical, fluorescence intensity, high mannose 6-phosphate (AID 1220). Particulars: recombinant PMI enzyme, coupled fluorescence intensity; at 20 µM; stronger effect = higher value.
For the compound `CCN(CC)c1ccc(/C=C2\C(=O)NC(=O)N(CC3CCCO3)C2=O)cc1` (stereo not given), the inhibition was -4.6%.

Take `COc1cccc(C(=O)C2CCCN(Cc3ccon3)C2)c1` (stereo not given): the inhibition is 8.8%.

As for `Cc1ccnc(-n2c(-c3ccco3)nc3ccccc3c2=O)c1`, the inhibition is 16.7%.

As to `COc1cc(/C=N/NP(=S)(c2ccccc2)c2ccccc2)ccc1O`, the inhibition is 4.4%.

As to `Cc1ccc(-n2c(O)c(/C=N/N3CCOCC3)c(=O)[nH]c2=S)cc1`, the inhibition was 29%.

On to `CCn1nc(-c2cccs2)nc2c(=O)n(C)c(=O)nc1-2`, for which the inhibition was 8.9%.

For `O=c1[nH]c(=O)n(Cc2ccccc2Cl)c(O)c1C=Nc1ccc(F)cc1`, the inhibition is 13.7%.

As for `CN1CCN(c2ccc(S(=O)(=O)C(F)(F)F)cc2[N+](=O)[O-])CC1`, the inhibition was -6.1%.

As for `COc1ccc(OP(=O)(Nc2ccccc2)Nc2ccccc2)cc1`, the inhibition was -14.6%.

Turning to `CCCCn1c(O)c(C(CC)=Nc2ccc(OC)cc2OC)c(=O)[nH]c1=O`, the inhibition is 17.6%.

Regarding `CN1C[C@H](CO)C=C2c3cccc4[nH]cc(c34)C[C@H]21`, the inhibition is 65.5% (active).

Take `CCN(CC)CCN=Cc1c(O)n(CCC2=CCCCC2)c(=O)[nH]c1=O`: the inhibition is 1.6%.

Consider `Cc1cc(OCC(=O)Nc2c(C)n(C)n(-c3ccccc3)c2=O)c2c3c(c(=O)oc2c1)CCC3`, for which the inhibition is 10.1%.

In the case of `CCOP(=O)(OCC)C(O)c1ccc(OC)c(OC)c1` (stereo not given), the inhibition is 2.3%.

With `CCOCCCn1c(N)c(C(=O)Nc2sc3c(c2C(=O)OC)CCCC3)c2nc3ccccc3nc21`, the inhibition is 62.1% (active).

With `CC(C)CCNC(=O)c1c(N)n(Cc2ccc3c(c2)OCO3)c2nc3ccccc3nc12`, the inhibition was 41.6%.

As for `CCCCn1c(N)c(C(=O)NCCN2CCOCC2)c2nc3ccccc3nc21`, the inhibition is 48.6%.

Take `CC(=O)NC1C(OC(=O)Cc2ccccc2)OC(COC(C)=O)C(OC(C)=O)C1OC(C)=O` (stereo not given): the inhibition is -6%.

For `COc1ccc2ccc(O)c(CN3CC=C(c4ccccc4)CC3)c2c1`, the inhibition was 57.7% (active).

In the case of `COc1cc2c(cc1OC)-c1c(OC)c(OC)cc3c1C(C2)N(C)CC3` (stereo not given), the inhibition is 39.3%.

As to `CCN(CC)C(=O)c1ccc(N2C(=O)C3CC=C(Cl)CC3C2=O)cc1` (stereo not given), the inhibition was -1.5%.

Consider `CN1C(=O)C(=Cc2ccc(-c3cccc(Cl)c3)o2)C(=O)N(C)C1=O`, for which the inhibition is -7.8%.

Turning to `O=[N+]([O-])c1ccc(N2CCCC2)c(F)c1Br`, the inhibition is 8.1%.

With `O=[N+]([O-])[N-][n+]1cnn(Cc2ccccc2)c1`, the inhibition is -10.9%.

With `COc1ccc(CN2CCCC(C(=O)c3sccc3C)C2)cc1O` (stereo not given), the inhibition was 1.4%.

In general, inhibition refers to the relative decrease from the control value, in per cent.
